Screens: PubChem, Johns Hopkins Ion Channel Center
KCNQ2 block: rat KCNQ2 potassium channel inhibitors, primary screen, cell-based, CHO-K1, FluxOR thallium flux, B-score; Potassium voltage-gated channel subfamily KQT member 2 (Rattus norvegicus), O88943; 20 min; hits give low values; B-score at 10 µM; 310,000 compounds, 1.1% hits; AID 2156, 2009;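 active = fluorescence ratio B-score at most minus 3 library SDs, with starting brightness B-score within 2 library SDs, cut at about -5.5 in these data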
KCNQ2 pot: potentiators of rat KCNQ2 potassium channel; Potassium voltage-gated channel subfamily KQT member 2 (Rattus norvegicus), O88943; CHO-K1 KCNQ2, FluxOR thallium flux fluorescence; hits give high values; B-score at 10 µM; 310,000 compounds, 0.54% hits;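 active = fluorescence ratio B-score at least 3 SD of library B-scores, with initial fluorescence B-score within 3 of them, cut at about 5.3 in these data; same plate scores as AID 2156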;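 note: B-score of peak minus minimum over baseline fluorescence ratio after K+ and Tl+ stimulus; positive B-score means potentiation of KCNQ2 with more thallium influx and brighter signal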
Kir21 conf inh: mouse Kir2.1 channel blockers, retest, confirmation, cell-based, FluxOR thallium flux, duplicate. shares compounds with KCNQ2 pot. Kir2.1-expressing cells, FluxOR thallium flux fluorescence; hits give low values. Tl flux remaining, % of negative control (hits give low values), % at 10 µM. 2,300 compounds, 41% hits. AID 2032, 2009;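 active = Primary-screen hit whose thallium flux fell at least 3 control SD below untreated wells in both duplicates, with normal baseline fluorescence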
HEK293 ctr: counter-screen for Kir2.1 inhibitors: effect in parental HEK293 cells. 2,300 compounds, 19% hits. FluxOR signal as % of negative control (100 = no effect), % at 10 µM. shares compounds with KCNQ2 pot. FluxOR thallium flux fluorescence; 0% = unstimulated blank wells;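 active = dye signal at least 3 control SD above or below untreated wells in both duplicates, raw fluorescence within 3, either direction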;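 note: percent is based on the flux ratio of peak minus minimum fluorescence over baseline F0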
CHO-K1 Tl ctr: nonspecific thallium flux increase in parental CHO-K1, confirmation, counter-screen for KCNQ2 potentiator project, cell-based, FluxOR thallium flux, duplicate. activity increase over 3SD of controls, % at 10 µM. 1,200 compounds, 43% hits. parental CHO-K1 cells, FluxOR thallium flux fluorescence; zero = vehicle mean+3SD, 100% = vehicle-minus-blank window. shares compounds with KCNQ2 pot;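 active = signal rise of at least 3 SD above the untreated control mean, in both duplicate wells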;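 note: counter screen of KCNQ2 potentiator hits so any rise reflects channel-independent effects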
KCNQ1 pot spec: human KCNQ1 channel potentiation off-target, confirmation, selectivity assay for KCNQ2 potentiator project, cell-based, CHO, FluxOR thallium flux; shares compounds with KCNQ2 pot; CHO KCNQ1 stable, FluxOR thallium flux fluorescence; beyond 3SD, as % of vehicle-control signal; activation over 3SD threshold, % at 10 µM; 1,200 compounds, 28% hits; AID 2283, 2010;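 active = fluorescence ratio rise of at least 3 SD of vehicle wells above their mean, in both replicate wells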
Target sequence (P51787 whole entry, looked up): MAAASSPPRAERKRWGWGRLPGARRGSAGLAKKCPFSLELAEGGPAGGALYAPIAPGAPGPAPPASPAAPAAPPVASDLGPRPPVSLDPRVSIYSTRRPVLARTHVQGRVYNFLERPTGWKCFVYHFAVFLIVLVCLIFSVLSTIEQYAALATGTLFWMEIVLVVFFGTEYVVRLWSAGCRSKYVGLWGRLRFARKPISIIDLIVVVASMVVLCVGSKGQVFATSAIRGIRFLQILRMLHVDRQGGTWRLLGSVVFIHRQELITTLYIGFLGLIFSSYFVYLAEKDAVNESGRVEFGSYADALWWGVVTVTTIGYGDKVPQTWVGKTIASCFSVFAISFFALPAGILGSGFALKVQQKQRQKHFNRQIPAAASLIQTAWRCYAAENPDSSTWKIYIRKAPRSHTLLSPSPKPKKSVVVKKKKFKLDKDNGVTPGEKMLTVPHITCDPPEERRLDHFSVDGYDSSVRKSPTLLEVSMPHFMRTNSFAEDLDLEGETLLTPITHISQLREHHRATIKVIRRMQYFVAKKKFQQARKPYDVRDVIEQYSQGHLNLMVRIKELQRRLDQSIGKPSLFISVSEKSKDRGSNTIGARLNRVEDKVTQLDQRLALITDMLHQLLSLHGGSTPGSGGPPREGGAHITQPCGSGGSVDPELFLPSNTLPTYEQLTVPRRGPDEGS
KCNQ2 pot conf: rat KCNQ2 channel potentiators, confirmation, cell-based, CHO, FluxOR thallium flux, duplicate. shares compounds with KCNQ2 pot. CHO-KCNQ2 cells, FluxOR thallium flux fluorescence. potentiation, less the hit threshold, % at 10 µM. 1,200 compounds, 68% hits. AID 2287, 2010;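 active = fluorescence ratio rising 3 SD or more over the vehicle control mean in both replicates, plus primary screen hit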;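 note: peak minus minimum thallium fluorescence divided by baseline after K/Tl stimulus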
Kir21 spec: mouse Kir2.1 channel activation off-target, confirmation, selectivity assay for KCNQ2 potentiator project, cell-based, HEK293, FluxOR thallium flux | shares compounds with KCNQ2 pot | HEK293 Kir2.1, FluxOR thallium flux fluorescence | activity over 3SD threshold, % at 10 µM | 1,200 compounds, 2% hits | AID 2345, 2010;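 active = fluorescence ratio rise of at least 3 SD above the vehicle-control mean, seen in both replicates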
KCNQ2 W236L pot: potentiators of retigabine-insensitive KCNQ2 W236L, mechanism study for KCNQ2 potentiator project, cell-based, rat KCNQ2 W236L, CHO, automated patch clamp; current increase over 3SD of negative controls (%), hits give high values, % at 25 µM; shares compounds with KCNQ2 pot; 940 compounds, 10% hits; automated patch clamp current;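 active = current increase at least 3 SD of the untreated controls above them in both duplicate recordings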
Each line names hits and unclear results; the compound was inactive in the other large screens (follow-up assays come after a bar, where shown). Hits are enriched below; roughly 1.6% of the tested compounds scored in any of these assays.

CC[C@H](C)[C@H](NC(N)=O)C(=O)NCCc1ccc(OC)c(OC)c1	none
CSc1nnc(-c2sccc2OCc2ccccc2)n1C	none (no result: KCNQ2 pot)
CCCN1C(=S)c2ccccc2C1c1ccccc1 (centres undefined)	none (no result: KCNQ2 pot)
N#Cc1cc(N)ccc1-n1cccc1	none
CC(C)Oc1ccc(N2CC(C(=O)Nc3ccccc3C(=O)NC3CC3)CC2=O)cc1 (centres undefined)	none (no result: KCNQ2 pot)
CC(C)C(=O)N1CCN(c2ccccc2NC(=S)NC(=O)c2ccco2)CC1	none
Cc1ccc(CNC(=O)c2ccc(Cn3nc(C)c(Cl)c3C)o2)cc1	none (no result: KCNQ2 pot) | Kir21 conf inh 48% | HEK293 ctr inactive
Cc1cc2c(ncn2C)c(NS(=O)(=O)c2ccc(F)cc2)c1C	none
O=C(Nc1cccc(N2C(=O)C=CC2=O)c1)c1cccs1	none (no result: KCNQ2 pot) | Kir21 conf inh 72% | HEK293 ctr inactive
COc1ccc(NC(=O)C2CCN(S(=O)(=O)c3cccc4nonc34)CC2)cc1	none
O=C(Oc1ccc(=O)n(-c2ccccc2)n1)c1ccccc1	none (no result: KCNQ2 pot) | Kir21 conf inh 61.0% | HEK293 ctr inactive
O=C(Nc1cc(Cl)c(Cl)cc1Cl)c1cccnc1	none
CCCc1cc(C(=O)NC2CCCCC2)no1	none
Nc1cccc(C(=O)N/N=C/c2ccsc2)c1	none
CCc1cc(Br)ccc1NC(=S)NCCc1ccccc1	none (no result: KCNQ2 pot) | Kir21 conf inh 62.0% | HEK293 ctr inactive
CC(C)(C)c1ccc(OCCC(=O)NCC(c2cccs2)N2CCOCC2)cc1 (centres undefined)	KCNQ2 pot 7.04 | CHO-K1 Tl ctr inactive | KCNQ1 pot spec 123.2 | KCNQ2 pot conf 19.1 | Kir21 spec inactive | KCNQ2 W236L pot inactive
Cc1ccc2c(CN3CCCc4ccccc43)cc(=O)oc2c1C	none (no result: KCNQ2 pot)
COc1ccccc1CCNC(=O)COc1cccc2c1OC(C)(C)C2	none (no result: KCNQ2 pot) | Kir21 conf inh 50% | HEK293 ctr 62%
CCCCN(C(=O)CN1C(=O)C2CCCCC2C1=O)c1c(N)n(CCC)c(=O)[nH]c1=O (centres undefined)	none (no result: KCNQ2 pot)
CN(C)S(=O)(=O)Nc1cc(Cl)cc(Cl)c1	none
O=C(NCc1ccccc1)c1cc[n+]([O-])cc1	none (no result: KCNQ2 pot)
CC(C)CN(Cc1c(O)ccc2ccccc12)CC(C)C	KCNQ2 pot 6.48 | Kir21 conf inh inactive | HEK293 ctr inactive | CHO-K1 Tl ctr inactive | KCNQ1 pot spec inactive | KCNQ2 pot conf inactive | Kir21 spec inactive
CN(C)S(=O)(=O)c1ccc(NC(=O)C2CC3C=CC2C3)cc1 (centres undefined)	none (no result: KCNQ2 pot)
O=C(Nc1nc(=O)c2ccccc2s1)c1ccc(F)cc1	KCNQ2 pot 5.8 | Kir21 conf inh inactive | HEK293 ctr 174% | CHO-K1 Tl ctr inactive | KCNQ1 pot spec inactive | KCNQ2 pot conf inactive | Kir21 spec inactive
